Entries with a potency or affinity are not part of this list.
tested on: Candida albicans; settings: Concentration 32 ug.mL-1; ASSAY_TEST Inhibition of Fungal Growth; detection method Absorption (OD530)

Compound	Inhibition [%]
CCOc1ccccc1NC(=O)Cn1nc2c(Sc3cccc(C)c3)nccn2c1=O	0.35
N#CCSc1nnc2c(=O)n(-c3ccc(Br)cc3)ccn12	1.63
Cc1ccc(CN(c2ccc3c(c2)OCO3)S(=O)(=O)c2ccc3nnc(C)n3c2)cc1	2.45
O=C(CSc1nc2ccccc2n2cnnc12)Nc1ccc2c(c1)OCCO2	2.01
O=C(Cn1nc2ccc(C(=O)NCc3ccccc3)cn2c1=O)Nc1ccc(Br)cc1	2.27
CCOc1ccc(-n2ccn3c(SCC(N)=O)nnc3c2=O)cc1	1.43
CCOc1ccccc1CNC(=O)CCc1nnc2ccc(-c3ccc(C)cc3)nn12	2.37
CCOC(=O)c1ccc(NC(=O)Cn2nc3ccc(S(=O)(=O)C(C)(C)C)nn3c2=O)cc1	15.58
Cc1cccc(NC(=O)Cn2nc3c4cc(-c5ccc(Cl)cc5)nn4ccn3c2=O)c1C	0.51
COc1ccc(OC)c(NC(=O)Cn2nc3ccc(SCc4ccc(Cl)cc4)nn3c2=O)c1	9.63
CC(C)Sc1ccc2nn(CC(=O)Nc3ccc(Cl)cc3F)c(=O)n2n1	16.98
Cc1ccc(Cn2c(=O)c3ccccc3n3c(=O)n(CC(=O)Nc4ccc5c(c4)OCCO5)nc23)cc1	0.1
CCc1cccc(C)c1NC(=O)Cn1nc2ccc(SCc3ccc(Cl)cc3)nn2c1=O	52.47
Cc1cc2nn(CC(=O)Nc3ccc(F)cc3F)c(=O)n2c(Nc2ccc(F)c(C)c2)n1	11.92
Cc1cc(C)c(NC(=O)Cn2nc3ccc(SCc4ccc(Cl)cc4)nn3c2=O)c(C)c1	6.58

Reference: ChEMBL document CHEMBL4513146, “CO-ADD screening of Karazin Kharkiv National University (Ukraine) compounds”
